GLS inhibitor: qHTS for Inhibitors of Glutaminase (GLS); Glutaminase kidney isoform, mitochondrial (Homo sapiens), O94925; GLS enzymatic activity, qHTS titration; Potency, µM (doses to about 45.5 µM), inactives show at the top dose activity change, negative = inhibition, most hits filed as inhibitors; actives 0.21% (n = 410,000); also: % is scaled to controls: 0 for no effect and ±100 for the full control effect
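Compounds were pin-transferred onto hKGA, after which L-glutamine (1 mM solution) and a detection mix of glutamate oxidase, HRP and Amplex Red were added. Initial and 30 min RT fluorescence reads were collected.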
Pol beta inh: qHTS Assay for Inhibitors of DNA Polymerase Beta; actives 1.3% (n = 340,000); P06746; Pol beta primer extension/strand displacement, fluorescence kinetic; Potency, µM (doses to about 114 µM), without a hit: at the top dose activity change, negative = inhibition, actives largely listed as inhibitors; AID 485314, 2010; also: % is scaled to controls: 0 for no effect and ±100 for the full control effect
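Values derive from four-parameter Hill fits of normalized kinetic data: reads at 0 and 10 min following addition of 50 nM substrate to 10 nM Pol beta preincubated 15 min with compound.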
POLH inh: qHTS for Inhibitors of Polymerase Eta | DNA polymerase eta (Homo sapiens), Q9Y253 | recombinant Pol eta, fluorescent DNA replication assay | Potency, µM (highest dose often 114 µM), for inactives: top-dose activity change, negative = inhibition, usual class: inhibitors | actives 1.2% (n = 390,000); also: % is scaled to controls: 0 for no effect and ±100 for the full control effect
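Pol eta at 10 nM preincubated with compounds 15 min at room temperature; reaction started with fluorescent substrate (50 nM final) and read kinetically at 0 and 10 min.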
Pol kappa inh: qHTS for Inhibitors of Polymerase Kappa; DNA polymerase kappa (Homo sapiens), Q9UBT6; purified Pol kappa, fluorescent DNA synthesis assay, 10 min; Potency, µM (highest dose often 107 µM), inactives show top-dose activity, negative = inhibition, most hits filed as inhibitors; actives 0.53% (n = 400,000); AID 588579, 2011; also: % is scaled to controls: 0 for no effect and ±100 for the full control effect
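10 nM Pol kappa was preincubated with compounds for 15 min at room temperature. Reaction started with 50 nM (final) substrate. Fluorescence read kinetically at 0 and 10 min.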
GCN5L2 inh: qHTS Assay for Inhibitors of GCN5L2. Potency, µM (titrated, usually from 58.9 µM), for inactives: top-dose activity change, negative = inhibition, usual class: inhibitors. actives 0.21% (n = 390,000). GCN5L2 HAT assay, ThioGlo1 CoA-SH fluorescence; also: % is scaled to controls: 0 for no effect and ±100 for the full control effect
Target sequence (Q92830 whole entry, looked up): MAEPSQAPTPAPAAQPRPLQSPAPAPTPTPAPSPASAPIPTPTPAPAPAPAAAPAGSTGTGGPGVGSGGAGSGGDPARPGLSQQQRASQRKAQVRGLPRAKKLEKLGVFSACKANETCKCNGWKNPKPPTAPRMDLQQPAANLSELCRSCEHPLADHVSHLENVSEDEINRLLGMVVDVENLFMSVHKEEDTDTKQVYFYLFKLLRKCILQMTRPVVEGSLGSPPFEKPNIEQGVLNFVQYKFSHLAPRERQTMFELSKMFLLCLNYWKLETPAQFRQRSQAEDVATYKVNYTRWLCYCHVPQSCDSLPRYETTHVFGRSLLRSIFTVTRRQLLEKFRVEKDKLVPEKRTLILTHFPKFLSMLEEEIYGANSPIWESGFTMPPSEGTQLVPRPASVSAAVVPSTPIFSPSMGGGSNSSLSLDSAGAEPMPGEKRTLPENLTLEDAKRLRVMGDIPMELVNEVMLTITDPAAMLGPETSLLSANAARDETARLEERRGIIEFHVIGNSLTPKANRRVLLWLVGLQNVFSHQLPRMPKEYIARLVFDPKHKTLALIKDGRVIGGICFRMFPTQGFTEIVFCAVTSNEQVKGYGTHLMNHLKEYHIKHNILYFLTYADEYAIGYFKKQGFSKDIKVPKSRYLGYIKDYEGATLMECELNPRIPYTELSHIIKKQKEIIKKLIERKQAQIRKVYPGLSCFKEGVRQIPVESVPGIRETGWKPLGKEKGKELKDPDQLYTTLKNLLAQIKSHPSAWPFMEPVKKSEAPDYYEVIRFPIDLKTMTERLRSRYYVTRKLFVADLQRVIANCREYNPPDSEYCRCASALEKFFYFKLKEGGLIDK
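Preincubate 20nM GCN5L2 with compound 15 min, RT → add 50uM ThioGlo1 + 75uM H3(1-25) + 70uM acetyl-CoA → read fluorescence 0 and 20 min. Primary qHTS; fluorescent artifacts likely.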
Pol iota inh: qHTS for Inhibitors of Polymerase Iota; DNA polymerase iota (Homo sapiens), Q9UNA4; Pol iota fluorescent replication assay, 10 min; Potency, µM (top dose mostly 115 µM), without a hit: at the highest dose activity, negative = inhibition, hits mostly inhibitors; actives 1% (n = 390,000); AID 588590, 2011
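Fluorescent replication assay read twice, at 0 min and 10 min after adding 50 nM (final) substrate. Enzyme (10 nM) and compounds were first incubated 15 min at room temperature; enzyme-free buffer wells were negative controls.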
Starred values were filed as active, the others as inactive; [ ] = dose if it differs, or a comment. The list is not random: actives were taken first. Their share in the collection is about 2.4%. Calls follow the shape of the dose curve; as a rule, active = well fitted inhibition curve with a large enough effect; inconclusive = small, poorly fitted or top-dose-only effect, or another doubt; inactive = no such curve, though single readings can be large or run the other way. Potency is read from the fitted curve at half-maximal effect.

Screening CSC1=NSC2=NC(=O)/C(=C\c3cccs3)C(=N)N12 returned GLS inhibitor -1.7%, Pol beta inh 1.0%, POLH inh -0.5%, Pol kappa inh -10.5%, GCN5L2 inh -13.0% and Pol iota inh 23.8%.
Screening O=C(Nc1ccncc1)c1ccc(S(=O)(=O)Nc2ccccc2)cc1 returned GLS inhibitor 11.3%, Pol beta inh 74.1%, POLH inh -15.4%, Pol kappa inh 3.1%, GCN5L2 inh 0.2% and Pol iota inh 36.1%.
Cc1ccc(C2c3cccn3CCN2S(=O)(=O)c2ccc([N+](=O)[O-])cc2)cc1 (stereo unspecified) was read as GLS inhibitor -0.9%, Pol beta inh -3.9%, POLH inh -7.6%, Pol kappa inh -12.7%[60.1 µM], GCN5L2 inh -1.6% and Pol iota inh 9.0%.
`O=C(NCCc1ccccc1)/C(=C/c1ccco1)c1ccccc1` gave GLS inhibitor 1.8%, Pol beta inh 35.5µM*, POLH inh inconclusive, Pol kappa inh -3.2%, GCN5L2 inh -19.6% and Pol iota inh -19.2%.
Screening CC(=O)c1ccc2c3c(cccc13)C(=O)N(CCc1ccccc1)C2=O returned GLS inhibitor 4.4%, Pol beta inh 31.6µM*, POLH inh 28.2µM*, Pol kappa inh inconclusive, GCN5L2 inh 1.9% and Pol iota inh inconclusive.
`O=S1(=O)c2ccccc2N(Cc2cccc(Cl)c2)c2ccccc21` gave GLS inhibitor 2.2%, Pol beta inh -18.6%, POLH inh -12.1%, Pol kappa inh 0.0%, GCN5L2 inh -8.5% and Pol iota inh -18.1%.
Screening COc1ccc(S(=O)(=O)c2cnc(SCC(=O)Nc3cc(F)ccc3C)[nH]c2=O)cc1Cl returned GLS inhibitor 6.0%, Pol beta inh 50.1µM*, POLH inh inconclusive, Pol kappa inh -28.9%, GCN5L2 inh -4.1% and Pol iota inh -18.3%.
`CN(C)CC(C(=O)c1ccccc1)c1ccccc1` (stereo unspecified) gave GLS inhibitor -0.7%, Pol beta inh 2.4%, POLH inh -15.1%, Pol kappa inh -1.2%, GCN5L2 inh -0.4% and Pol iota inh 31.6µM*.
`COc1ccc(Nc2oc(-c3ccc(COc4cccc(C)c4)o3)nc2C#N)cc1` gave GLS inhibitor -15.0%, Pol beta inh 1.2%, POLH inh -25.5%, Pol kappa inh -11.6%, GCN5L2 inh -2.9% and Pol iota inh -0.8%.
Screening Cc1cc(NC(=O)C(C)Sc2nnc(NCc3ccco3)s2)no1 (stereo unspecified) returned GLS inhibitor -7.3%, POLH inh inconclusive, Pol kappa inh -14.5%, GCN5L2 inh -2.5% and Pol iota inh 39.8µM*.
Screening COc1ccccc1/C=C/C(=O)NCC(=O)N/N=C(/C)c1ccc(Cl)cc1 returned GLS inhibitor -3.0%, Pol beta inh 13.2%, POLH inh 1.8%, Pol kappa inh -3.3%, GCN5L2 inh -5.8% and Pol iota inh -7.1%.
For Cc1nc(NC(=O)C(Cl)Cl)sc1C(=O)N(C)C the results were GLS inhibitor -23.2%, Pol beta inh 35.5µM*, POLH inh 10µM*, Pol kappa inh -31.1%, GCN5L2 inh 0.6% and Pol iota inh inconclusive.
`Cc1ccc(C(=O)N2CCC(N3CCN(Cc4ccc(F)cc4)C(=O)C3=O)CC2)cc1` gave GLS inhibitor 6.7%, Pol beta inh 0.7%, POLH inh -16.9%, Pol kappa inh 16.7%, GCN5L2 inh -1.3% and Pol iota inh 2.0%.
COc1cc(-c2coc3cc(OC)c(OC)c(OC)c3c2=O)cc(OC)c1OC was read as Pol kappa inh inconclusive and GCN5L2 inh 14.9%.
For COc1cc2c(NC3CCN(C)CC3)nc(N3CCCN(C)CC3)nc2cc1O the results were Pol kappa inh -26.8% and Pol iota inh 16.0%.
COc1ccc(CNC(=O)C(Cc2ccccc2)NS(=O)(=O)c2ccc3c(c2)CCN3C(C)=O)cc1 (stereo unspecified) was read as GLS inhibitor 3.0%, Pol beta inh 25.1µM*, POLH inh -8.9%, Pol kappa inh 0.0%, GCN5L2 inh -9.6% and Pol iota inh inconclusive.

Assay outcomes (PubChem)
